# PubChem BioAssay AID686978 (National Center for Advancing Translational Sciences (NCATS), 2013)
# Where “and” joins values, the source holds several entries; their conditions need not be identical. Equal entries are not always repeated. Among all 420,000 compounds or so, about 64,000 (15%) were called active. Not shown: some 27% with an inconclusive outcome. Calls come from the whole dose curve; as a rule, active = well fitted inhibition curve with a large enough effect; inconclusive = small, poorly fitted or top-dose-only effect; inactive = flat fitted curve, though single readings scatter. Not all results are given here. Entries that show only a call come without a potency. A structure can be active in one record and inactive in another.
# Test: qHTS for Inhibitors of human tyrosyl-DNA phosphodiesterase 1 (TDP1): qHTS in cells in absence of CPT; note: nearly all actives have a fitted effect of over 55% in size
# Conditions: DT40 Tdp1-/- hTDP1 cells, no CPT, ATP luminescence, 48 h; activity change, negative = growth inhibition: at 46.2 µM (top of the series)
# Procedure, shortened: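 No-CPT arm: Tdp1-/-;hTDP1 DT40 cells (400/well) plus compounds, incubated ≥48 hr at 37 °C. Readout CellTiter-Glo luminescence.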
# Potency is the fitted concentration of half-maximal effect.
row,Structure (SMILES),Potency
1,C=C1C(=O)OC2C1CCC(C)=CCCC1(C)OC21 (centres undefined),3.26 µM (active)
2,Cc1ccc(N2CC(C(=O)N3CCC4(CC3)CC(=O)c3ccccc3O4)CC2=O)cc1C (centres undefined),14.6 µM (active)
3,CC(C)CC(=O)Nc1nnc(S(=O)(=O)N(C)c2ccc(Cl)cc2)s1,inactive and 326 nM (active)
4,Clc1cccc[n+]1CCCC[n+]1ccccc1Cl,inactive
5,CCc1c(-c2ccccc2)nc(N)c(C#N)c1-c1cccs1,inactive
6,COc1cc(OC)c2c(c1Cl)OC1(C2=O)C(O)=CC(=O)CC1C (centres undefined),inactive
7,COC(=O)c1cc(C(=O)CSc2nc(C)cc(C)n2)ccc1O,inactive
8,CCOC(=O)/C(=N\Nc1ccccc1[N+](=O)[O-])c1csc(Nc2ccccc2)n1,16.4 µM (active)
9,COc1cccc(Nc2ncccc2C(=O)O)c1,inactive
10,COc1ccc2ccccc2c1CNCc1ccccn1,inactive
11,O=C(Nc1nc2c(F)cc(F)cc2s1)C1COc2ccccc2O1 (centres undefined),inactive
12,Cc1cccc(C)c1NC(=O)CNC(=O)c1ccc(N2CCOCC2)c([N+](=O)[O-])c1,inactive
13,COc1cc(OC)cc(C(=O)Nc2cc3nn(-c4ccccc4)nc3cc2Cl)c1,16.4 µM (active)
14,O=C(CO/N=C/c1ccccc1OC(F)F)NC1CCCC1,inactive
15,CN1CCN(C(=O)CCc2ncc(C(F)(F)F)cc2Cl)CC1,inactive
16,CCCc1cc(=O)[nH]c(SCC(=O)c2c(N)n(CC(C)C)c(=O)n(C)c2=O)n1,inactive
17,O=C(NCCCN1CCCCCC1)c1ccc(N2CCCC2=O)cc1,inactive
18,COc1ccc(OCCCn2c(C)nc3cc(C)c(C)cc32)cc1,10.3 µM (active)
19,Cc1ccc(NC(=O)c2ccco2)cc1,inactive
20,COc1ccc(/C=C2\N=C3CCCN3C2=O)cc1,inactive
21,Cc1ccc(-n2c(Cc3cccs3)nnc2SCC(=O)OC(C)C)cc1,inactive
22,O=C(NCc1ccccc1Cl)C1CCC(CNc2c(N3CCCCC3)c(=O)c2=O)CC1 (centres undefined),inactive

row,Structure (SMILES),Potency
1,COc1cccc(NC(=O)CN(C)C(=O)c2cc(C3CC3)nn2-c2ccccc2)c1,inactive
2,O=C(CSc1nncn1-c1cccnc1)N1CCOCC1,inactive
3,Cc1occc1C(=O)N1CCCc2ccccc21,inactive
4,COc1ccc(/C=C(\NC(=O)c2ccccc2)C(=O)NCCN2CCOCC2)cc1OC,inactive
5,Cc1noc(C)c1C(=O)NCC1COc2ccccc2O1 (centres undefined),inactive
6,CC(=O)Nc1ccc(NC(=O)C(C)OC(=O)C2CC(=O)N(CCc3ccccc3)C2)cc1 (centres undefined),inactive
7,CCOC(=O)c1c(NC(=O)/C=C/c2ccco2)sc(C)c1C,inactive
8,CCC(C)(C)NC(=O)CN(Cc1cccs1)C(=O)CNS(=O)(=O)c1ccc(F)cc1,inactive
9,CCn1c(O)c(N=NC(=O)c2cccc(S(=O)(=O)N3CCCCC3)c2)c2ccccc21,23.1 µM (active)
10,CC(=O)Nc1ccc(NC(=O)CC2CCCC2)cc1,inactive
11,COc1cc(NC(=O)c2ccc(CNc3c(N4CCCC4)c(=O)c3=O)cc2)cc(OC)c1OC,inactive
12,COc1cc(/C=N/NC(=O)Cc2ccccc2)cc(OC)c1OC,inactive
13,Cc1cc(N)n2nc(-c3ccc(C(C)(C)C)cc3)cc2n1,25.9 µM (active)
14,O=C(C1=C[C@H](c2coc3ccccc3c2=O)C[C@H](OCc2ccc(CO)cc2)O1)N1CCOCC1,inactive
15,CCCC[C@@H]1CN=C(N)N1CCc1cc(C(F)(F)F)cc(C(F)(F)F)c1,1.3 µM (active)
16,O=C(CSCc1c(Cl)cccc1Cl)NN1C(=O)c2ccccc2C1=O,inactive
17,CCOC(=O)C1=C(CN2CCCCCC2)NC(=O)NC1c1cccc([N+](=O)[O-])c1 (centres undefined),20.6 µM (active)
18,COc1ccc(/C=C/C(=O)Nc2cccnc2)cc1OC,inactive
19,COc1cccc(-c2nc(CS(=O)(=O)CC(=O)NCCc3ccc(OC)c(OC)c3)c(C)o2)c1,inactive
20,CCN1CCN(CC(=O)c2cc(OC)c(OC)c(OC)c2)CC1,inactive
21,CC=CCn1c(SCCCc2ccccc2)nc2c1c(=O)[nH]c(=O)n2C,20.6 µM (active)
22,COc1ccc(/C=N/Nc2ccccc2C(=O)O)cc1,inactive

row,Structure (SMILES),Potency
1,CC1=C(C(=O)OC2CCCCC2)C(c2ccccc2F)NC(=O)N1 (centres undefined),inactive
2,N#C/C(=C\N1CCOCC1)S(=O)(=O)c1ccc(Cl)cc1,inactive
3,O=C(Cn1cc(C(F)(F)F)ccc1=O)Nc1ccc2c(c1)OCCO2,inactive
4,C/C=C/C(=O)Nc1nnc(C(C)C)s1,inactive
5,N#Cc1ccc[n+](CC(=O)c2ccc(O)c(O)c2)c1,inactive
6,COc1ccc(C(=O)NC2CCN(C(=S)Nc3ccccc3)CC2)cc1,inactive
7,Cc1nn(C)c(Oc2ccccc2)c1[N+](=O)[O-],inactive
8,O=C(O)CC(c1ccccc1)n1cnnn1 (centres undefined),inactive
9,Cc1ccc(C2(C)NC(=O)N(CC(=O)Nc3ccccc3C(=O)N3CCCCC3)C2=O)cc1 (centres undefined),inactive
10,Cc1ccc(OCCNC(=O)CNC(=O)c2ccc(C)c(C)c2)cc1,inactive
11,C=C(C)c1cccc(C(C)(C)NC(=O)N2CCN(c3ncccn3)CC2)c1,inactive
12,COc1ccccc1N1CCN(CCN2C(=O)c3ccccc3C(C)(C)C2=O)CC1,26.6 µM (active) and 23.1 µM (active)
13,Cc1cc(=O)[nH]c(N/N=C/c2ccc3c(c2)OCCO3)n1,inactive
14,COCCCNC(=S)NC(=O)c1ccc([N+](=O)[O-])cc1,inactive
15,COC(=O)c1cnc(Nc2cc(C)ccc2OC)c2ccccc12,inactive
16,O=C(c1cccc(Cl)c1)N1CCN(Cc2ccccc2)CC1,inactive
17,CC(Sc1nncs1)C(=O)NCc1ccc2c(c1)OCO2 (centres undefined),inactive
18,CCn1c(NCCc2ccc(OC)c(OC)c2)nc2c1c(=O)n(C)c(=O)n2C,7.31 µM (active)
19,O=C(Nc1ccc(C(=O)O)cc1)/C(=C/c1ccc([N+](=O)[O-])cc1)NC(=O)c1ccccc1,inactive
20,COc1ccc2nc(C)cc(Nc3cccc(C(=O)O)c3)c2c1,inactive
21,COc1ccc(OC)c(/C=N/NC(=O)CSc2nnc(C)n2-c2ccccc2)c1,inactive
22,COc1ccc(N2CCN(C(=O)CCc3nc(-c4ccc(C)cc4)no3)CC2)cc1,inactive

row,Structure (SMILES),Potency
1,CC(N)=NCc1cccc(CN)c1,inactive
2,O=C(CC1N=C2c3ccccc3N=C(SCc3ccccc3Cl)N2C1=O)NCc1ccco1 (centres undefined),inactive
3,O=C(C[n+]1ccccc1)N/N=C/c1ccc(O)cc1,inactive
4,Cc1c(S(=O)(=O)NCc2ccccc2)c(=O)n(C)c(=O)n1C,inactive
5,O=C1[C@H]2[C@@H](c3ccc(C(F)(F)F)cc3)N[C@]3(CCCN(Cc4ccc(Br)cc4)C3=O)[C@H]2C(=O)N1Cc1ccccc1,23.1 µM (active)
6,C[C@H]1COC(=O)[C@H](CC(=O)OC(C)(C)C)C/C=C\C[C@@H](CC(=O)N[C@H](CO)Cc2ccccc2)C(=O)N1,14.6 µM (active)
7,O=S(=O)(c1ccc2nc(N3CCN(c4cccc(Cl)c4)CC3)ccc2c1)N1CCCCC1,inactive
8,CCN(c1ccccc1)S(=O)(=O)c1ccc(NC(=O)C(C)(C)C)cc1,inactive
9,CC(C)(C)c1cc(C(=O)N/N=C/c2ccc([N+](=O)[O-])s2)n[nH]1,11.6 µM (active)
10,COc1cccc(NC(=S)C(C#N)=C2N(C)c3ccccc3N2C)c1,inactive
11,CCOc1ccc(N(CC(=O)OC)S(=O)(=O)c2c(C)noc2C)cc1,inactive
12,Nc1cc2c(cc1Br)-c1ccc(F)cc1C2=O,inactive
13,CC(C)=C(NC(=O)c1ccco1)C(=O)NCCc1nc2ccccc2[nH]1,inactive
14,CCN(CC(=O)NC(C)C)C(=O)c1cc(S(=O)(=O)N2CCCCC2)ccc1N1CCCCC1,inactive
15,C=CCn1c(SCC(=O)Nc2nc3ccccc3s2)nnc1-c1ccccc1O,inactive
16,Cc1ccc(NC(=O)NC(=O)c2ccccc2)cc1F,inactive
17,Cc1ccc(N/C(N)=N/c2nc(C(F)(F)F)cc(C(F)(F)F)n2)cc1,inactive
18,COc1ccc(C(CC(=O)O)NC(=O)Cc2ccccc2)cc1 (centres undefined),inactive
19,O=S(=O)(NCc1cccnc1)c1ccc(Cl)nc1,inactive
20,CCOC(=O)c1cccc(NC(=O)C2CCCN(S(=O)(=O)c3cnc[nH]3)C2)c1 (centres undefined),inactive
21,CCCc1nc(N2CCN(C)CC2)c2sc(=S)n(-c3ccccc3)c2n1,16.4 µM (active)
22,CCOC(=O)C(C)N(c1ccccc1Cl)S(C)(=O)=O (centres undefined),inactive

row,Structure (SMILES),Potency
1,COc1cc(SC)ccc1C(=O)NCCOc1ccccc1Cl,inactive
2,COc1ccc2[nH]c(C(=O)Nc3ccccc3Cl)cc2c1,inactive
3,CC(=O)c1ccc(NC(=O)CSC(=S)N2CCCC2)cc1,inactive
4,Cc1nc(Nc2ccccc2C)c2cnn(C)c2n1,inactive
5,CC1(C)CC(=O)C=C(N2CCOCC2)C1,inactive
6,CC(C)(CNC(=O)c1ccc(Cl)c(S(=O)(=O)N2CCc3ccccc3C2)c1)N1CCOCC1,23.1 µM (active)
7,Cc1ccc(-n2cc(CN(C)Cc3nccn3C)c(-c3cccc(C)c3)n2)cc1,23.1 µM (active)
8,CCCOc1ccccc1C1CC(=O)Nc2cc3c(cc21)OCO3 (centres undefined),1.84 µM (active)
9,CC(NC(=O)c1ccco1)c1ccc2c(c1)OCO2 (centres undefined),inactive
10,Cc1ccc(-c2nc(CSCC(=O)NC3CCN(Cc4ccccc4)CC3)c(C)o2)cc1,16.4 µM (active)
11,Cc1ccc(OC(=O)c2cc3ccccc3o2)cc1,inactive
12,Clc1cc(NC2CCCCC2)ncn1,inactive
13,CC(=O)c1cccc(NC(=O)C2COc3ccccc3O2)c1 (centres undefined),inactive
14,C1CC1Cc1noc(CN2CCN(CC3CC3)CC2)n1,inactive
15,Cc1noc(NS(=O)(=O)c2ccc(N3CC(O)=C(c4ccccc4)C3=N)cc2)c1C,inactive
16,CC1=C(C)CC(C(=O)NC(C)CCc2ccccc2)C(C(=O)O)C1 (centres undefined),inactive
17,O=C(NCCCN1CCOCC1)c1ccccc1NS(=O)(=O)c1ccc(F)cc1,inactive
18,c1ccc(-c2cnc(CN3CCN(c4ccccc4)CC3)o2)cc1,inactive
19,Cc1ccc(NC(=O)C2CC2c2ccccc2)cc1 (centres undefined),inactive
20,O=C1COc2ccc(C(=O)COC(=O)CCOc3ccccc3)cc2N1,inactive
21,CSC1=NCCN1C(=O)c1ccc(S(=O)(=O)N2CCOCC2)cc1,inactive
